Reference: PubChem BioAssay (NCI)
About 83,000 compounds went through this panel and 20% of them were active in at least one assay; those are over-represented in the sample as a whole.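 Each cell line was grown in a 96-well plate and treated with one concentration of compound for 48 hours. Values below 10 were considered active.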 Calls of active or inactive are those of the source.

These molecules were tested on NCI/ADR-RES ovarian (assay: NCI-60 one-dose screen, 48 h (100 = growth as untreated, 0 = no growth, -100 = all killed)). Conditions: 10 µM unless noted.

| SMILES | growth |
| --- | --- |
| O=C(Cn1c2ccccc2c2ccncc21)N/N=C/c1c[nH]c2ccccc12 | 94.6% (inactive) |
| Cc1ccc(-c2nc3c(N=Nc4ccc(S(N)(=O)=O)cc4)c(N)nn3c(N)c2C#N)cc1 | 99.9% (inactive) |
| O=C(Nc1ccccc1Cl)c1c[nH]c(=O)c(-c2ccc(N3CCCOC4(CC4)C3)cc2)c1 | 60.6% (inactive) |
| OC(COc1ccccc1Cl)CN1CCN(c2ccc(Cl)cc2)CC1 (stereo not drawn) | 115% (inactive) |
| Nc1nccc2c1ccn2-c1ccc(NC(=O)Nc2cccc(C(F)(F)F)c2)cc1 | 89.3% (inactive) |
| O=C(Nc1ccc(-n2ccc3c(NC(=O)c4ccccc4)nccc32)cc1)Nc1cccc(C(F)(F)F)c1 | 65.7% (inactive) |
| O=C1C(Cl)=C(Nc2ccccc2)C(=O)C(Cl)=C1Nc1ccccc1 | 102% (inactive) |
| CC(=O)Nc1ccc([I+]c2ccc([N+](=O)[O-])cc2)cc1 | 113% (inactive) |
| CCN1CCN(Cc2ccc(NC(=O)Nc3cccc(-n4ccc5c(NC(=O)c6ccccc6)nccc54)c3)cc2C(F)(F)F)CC1 | 92.1% (inactive) |
| O=C(Nc1cccc(-n2ccc3c(NC(=O)c4ccccc4)nccc32)c1)c1cccc(C(F)(F)F)c1 | -1.18% (active) |
| CC(=O)N[C@@H](CNC(=O)c1cc(NC(=O)c2cc(NC(=O)c3cc(NC(=O)c4nccn4C)cn3C)cn2C)cn1C)CC(=O)Nc1cn(C)c(C(=O)Nc2cc(C(=O)Nc3cc(C(=O)Nc4cc(C(=O)NCCCN(C)CCCNC(=O)c5cccc(C(=O)O)c5)n(C)c4)n(C)c3)n(C)c2)n1 | 87.4% (inactive) |
| CCOC(=O)c1cnc2c(OC)ccc(OC)c2c1Cl | 110% (inactive) |
| NS(=O)(=O)c1ccc(Nc2nc(O)c(/C=C3\C=Nc4ccccc43)s2)cc1 | 101% (inactive) |
| CNC(=O)NN | 105% (inactive) |
| Cc1cc(O[C@@H]2O[C@@H](C)[C@H](O)[C@@H](O)[C@H]2O)c2c3c(c(O[C@@H]4O[C@@H](C)[C@H](O)[C@@H](O)[C@H]4O)cc2c1)C(=O)c1c(O)cccc1C3=O | 36.4% (inactive) |
| Cc1cccc(Cc2cnc(NC(=O)CCc3ccc(C)o3)s2)c1 | 17.2% (inactive) |
| C=CC(=O)NC(=O)Nc1ccccc1Cl | 105% (inactive) |
| COc1cccc(-c2nc3sccn3c2-c2ccnc(NCCNC(=O)c3ccccc3)n2)c1 | 70.5% (inactive) |
| COc1ccc(-c2nn(-c3ccc(NC(=O)Nc4ccc(Cl)c(C(F)(F)F)c4)cc3)cc2-c2ccncc2)cc1Cl | 9.1% (active) |

| SMILES | growth |
| --- | --- |
| CC(C)CNCC(O)COc1ccc(C(C)(C)c2ccc(OCC(O)CNCC(C)C)cc2)cc1 (stereo not drawn) | 86.7% (inactive) |
| Cc1ccc2[nH]c3nc4cccnc4c(C)c3c2c1 | 83.2% (inactive) |
| O=C(Nc1ccc(-n2ccc3c(NC(=O)c4ccccc4)nccc32)cc1)c1ccc(Cl)c(C(F)(F)F)c1 | 22.9% (inactive) |
| COc1ccc(-c2nn(-c3ccc(NC(=O)Nc4ccc(Cl)c(Cl)c4)cc3)cc2-c2ccncc2)cc1Cl | 12.8% (inactive) |
| Nc1nccc2c1ccn2-c1cccc(NC(=O)c2ccc(N3CCOCC3)c(C(F)(F)F)c2)c1 | -2.74% (active) |
| COc1ccc(/C=C/C(=O)/C=C(/C=C/c2ccc(OC)c(OC)c2OC)OB(F)F)c(OC)c1OC | 32.5% (inactive) |
| Cc1cc[n+](CCCC[n+]2ccc(C)cc2)cc1 | 97.8% (inactive) |
| COC1=C(OC)C(=O)C=CC1=O | 109% (inactive) |
| Cc1ccccc1C[P+](c1ccccc1)(c1ccccc1)c1ccccc1 | 114% (inactive) |
| CC/C(=C(\CC)c1ccc(OCCN(CC)CC)cc1)c1ccc(OCCN(CC)CC)cc1 | 57.6% (inactive) |
| COc1cccc(-c2nc3sccn3c2-c2ccnc(NCCNC(=O)Nc3cccc(C(F)(F)F)c3)n2)c1 | 27.2% (inactive) |
| COc1ccc(-c2cnc(-c3ccc(F)cc3)[nH]2)cc1 | 115% (inactive) |
| O=C(Nc1ccc(-n2cc(-c3ccncc3)c(-c3ccc(O)c(Cl)c3)n2)cc1)c1ccc(Cl)c(C(F)(F)F)c1 | 18.5% (inactive) |
| O=C(Nc1ccc(-n2ccc3c(NC(=O)c4ccccc4)ncnc32)cc1)c1ccc(Cl)c(C(F)(F)F)c1 | 29.9% (inactive) |
| C=CC(=O)Nc1cccc(Nc2nc(Nc3ccc(OCCOC(F)F)cc3)ncc2F)c1 | 44.6% (inactive) |
| O=[N+]([O-])c1cccc(C(c2ccccc2)c2ccccc2)c1 | 95.8% (inactive) |
| O=C(NCCNc1nccc(-c2c(-c3cccc(O)c3)nc3sccn23)n1)Nc1cccc(C(F)(F)F)c1 | 108% (inactive) |
| O=C(Nc1cccc(-n2ccc3c(NC(=O)c4ccccc4)nccc32)c1)c1cc(N2CCOCC2)cc(C(F)(F)F)c1 | 7.24% (active) |
| O=C(Nc1ccc(-n2cc(-c3ccncc3)c(-c3ccc(O)c(Cl)c3)n2)cc1)c1cc(C(F)(F)F)cc(C(F)(F)F)c1 | 67.2% (inactive) |
